Only some compounds are listed: those with a hit (about 6.1% of all), similar ones and a draw of the others.
RORg inh: inhibitors of mouse ROR gamma transcriptional activity | P51450 | Drosophila S2 Gal4-RORgamma UAS-luciferase reporter, 20 h | Potency, µM (series often up to 53.6 µM), for the others: at the highest dose activity change, negative = inhibition, actives largely listed as inhibitors | actives 5.4% (n = 310,000) | AID 2551; note: % is set by controls: 0 for no effect and ±100 for the full control effect; nearly all actives have a fitted effect of over 60% in size
Target sequence (P51450 whole entry, looked up, the tested form may be a part): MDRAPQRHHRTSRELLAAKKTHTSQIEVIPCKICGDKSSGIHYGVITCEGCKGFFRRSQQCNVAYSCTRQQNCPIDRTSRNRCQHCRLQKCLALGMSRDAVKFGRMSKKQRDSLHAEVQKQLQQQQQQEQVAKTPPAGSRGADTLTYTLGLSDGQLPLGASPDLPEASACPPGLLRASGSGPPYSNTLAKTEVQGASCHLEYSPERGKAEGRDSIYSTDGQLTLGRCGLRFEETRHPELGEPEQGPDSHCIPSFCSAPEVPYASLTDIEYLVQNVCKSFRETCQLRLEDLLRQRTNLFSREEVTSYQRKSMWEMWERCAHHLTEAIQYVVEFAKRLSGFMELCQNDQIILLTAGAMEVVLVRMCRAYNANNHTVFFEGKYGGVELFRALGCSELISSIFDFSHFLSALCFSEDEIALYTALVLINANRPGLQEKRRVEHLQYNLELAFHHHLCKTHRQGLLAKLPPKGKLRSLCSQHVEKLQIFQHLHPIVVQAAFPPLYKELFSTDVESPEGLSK
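A Gal4/UAS one-hybrid system in insect cells: metallothionein-promoter Gal4–ROR gamma fusion plus Photinus luciferase reporter. Copper sulfate 700 uM final, 20 hr ambient incubation, luminescent detection after 10 min with reagent.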
HepG2 viability: kills HepG2 cells in TGF-b inhibitor counter-screen; actives 0.76% (n = 410,000); AID 588856; HepG2 CAGA-GFP viability, ATP luminescence, 18 h; Potency, µM (series often up to 46.1 µM), for the others: top-dose activity change, negative = cytotoxicity, usual class: cytotoxic
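HepG2 CAGA-GFP cells (1000/well, DMEM with 1% FBS) received compound, then TGF-beta at 500 pg/mL final, and were incubated 18 hours at 37 degrees C. Viability was read by CellTiter-Glo luminescence. Media-only wells were set as complete cell-killing and DMSO as no toxicity.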
TGFb inhibitor: TGF-b pathway inhibition; actives 1.2% (n = 410,000); HepG2 CAGA-GFP TGF-b/SMAD3 reporter, GFP fluorescence, 18 h; TGF-beta stimulated, 500 pg/mL final; AID 588855; Potency, µM (titrated, usually from 46.1 µM), without a hit: at the top dose activity, negative = inhibition, usual class: inhibitors; note: % is set by controls: 0 for no effect and ±100 for the full control effect; nearly all actives have a fitted effect of over 65% in size
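TGF-beta reporter screen: HEPG2 CAGA-GFP, 1% FBS, 500 pg/mL TGF-beta final, 18 h; per-cell GFP summed per well; curves fitted and categorized by class.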
ATXN viability: reduces viability in counter-screen for ATXN expression inhibitors | S2 cells (HEK-293 line with an ATXN2-luciferase reporter) viability, CellTiter-Fluor protease fluorescence, 24 h | Potency, µM (titrated, usually from 56.7 µM), actives largely listed as cytotoxic | actives 0.49% (n = 400,000) | AID 651635; note: nearly all actives have a fitted effect of over 40% in size
ATXN2 expr inh: reduces ATXN2 reporter expression in HEK-293 cells | HEK-293 ATXN2-luciferase reporter, luminescence, 24 h | Potency, µM (highest dose often 57 µM), for inactives: at the top dose activity change, negative = inhibition, usual class: inhibitors | AID 1745845 | actives 0.72% (n = 360,000); note: % is set by controls: 0 for no effect and ±100 for the full control effect; nearly all actives have a fitted effect of over 55% in size
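qHTS (up to 57 uM final) was run with 24 h compound exposure of reporter cells at 37 °C. Each well was multiplexed: SteadyGlo luminescence measured ATXN2-luciferase expression after a fluorogenic Gly-Phe-AFC viability readout (25 uM final).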
VP16 counter: Gal4-VP16 reporter inhibition counter-screen. Drosophila S2 Gal4-VP16 UAS-luciferase, luminescence, 20 h. Potency, µM (titrated, usually from 53.6 µM), for the others: at the top dose activity, negative = inhibition, usual class: inhibitors. actives 3.5% (n = 310,000). AID 2546;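 note: Gal4-VP16 expression switched on by copper sulfate through the metallothionein promoter; % is set by controls: 0 for no effect and ±100 for the full control effect; nearly all actives have a fitted effect of over 50% in size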
Starred values were filed as active, the others as inactive; i = inactive; ? = inconclusive; · = not tested or not shown; [ ] = another dose, or the depositor's remark. Calls come from the whole dose curve; as a rule, active = well fitted curve in the direction sought with a large enough effect; inconclusive = small, poorly fitted or top-dose-only effect, or another doubt; inactive = no such curve, though single readings can be large; an effect the other way counts as inactive or inconclusive. Potency is the fitted concentration of half-maximal effect.

SMILES	RORg inh	HepG2 viability	TGFb inhibitor	ATXN viability	ATXN2 expr inh	VP16 counter
FC(F)(F)c1cccc(NC(=S)NNC(=S)Nc2ccc(Cl)cc2)c1	16.3%	·	·	·	·	-18.4%
O=C(NNC(=O)c1ccccc1C(=O)O)c1ccc(-c2ccccc2)cc1	14.1µM*	·	·	·	·	1.4%
CCOC(=O)c1c(SCCN2CCCCC2)n(-c2ccccc2)c(=S)n(-c2ccccc2)c1=O	·	-0.1%	0.0%	?	20µM*	·
CC(C)N(C(=O)[C@H]1CC(CC(=O)NCCCN(C)C)C(=O)N2CCc3c([nH]c4ccccc34)[C@]12C)C(C)C (stereo not given in full)	·	4.6%	3.5%	i	12.6%	·
COc1ccc(C(C)(C)C)cc1NC(=O)c1ccoc1C	2.24µM*	-6.4%	-2.3%	i	-1.7%	?
CC1=C(C(=O)OC(C)C)C(c2cccc([N+](=O)[O-])c2)C(C(=O)OC2CN(C(c3ccccc3)c3ccccc3)C2)=C(N)N1 (stereo not given)	?	·	·	35.5µM*	31.6µM*	?
Cc1ccc(-c2n[nH]c3c2C(c2cccc(O)c2)N(c2ccc(C(=O)O)cc2)C3=O)cc1 (stereo not given)	-17.5%	15.3%	?	i	14.4%	-6.3%
COc1cccc(-n2sc3c(c2=S)-c2cc(OC)ccc2NC3(C)C)c1	?	-2.9%	-6.0%	?	?	-7.7%
CCOC(=O)c1cc(NC(=O)c2ccc(Cl)cc2)c(=O)n2c1oc1ccccc12	·	-1.5%	3.3%	i	0.5%	·
Cc1ccc(NC(=O)C2=CCN(S(=O)(=O)c3ccc(F)cc3)CC2)cc1	32.6%	37.7%	-5.3%	i	-20.6%	-6.0%
CC(C)c1ccc(C2CC(c3ccc(Br)cc3)=NN2C(N)=S)cc1 (stereo not given)	1.78µM*	-21.4%	?	i	22.3%	5.62µM*
Cc1cc2ncn(-c3ncnc4scc(-c5ccccc5)c34)c2cc1C	5.62µM*	-14.4%	-18.3%	i	-9.2%	-25.0%
O=C1NC(=O)C(=Cc2ccc3c(c2)OC(F)(F)O3)S1	·	·	·	·	50.7%	·
C=CCn1c(-c2ccoc2)n[nH]c1=S	11.2µM*	-25.1%	-14.9%	i	-4.5%	17.8µM*
CCC(=O)NC(=S)Nc1ccc(NC(=O)c2ccco2)c(OC)c1	12.6µM*	-2.9%	-8.1%	i	3.1%	?
Nc1cccc(-c2cn3ccsc3n2)c1	·	-21.7%	-17.3%	·	·	·
Cc1cc(N2CCCC2)ccc1/C=C1\NC(=S)N(C)C1=O	-42.3%	-4.1%	10.4%	i	2.4%	2.51µM*
COc1ccc(/C=C2/C(=O)N(Cc3ccccc3)N=C2C)cc1	?	-38.1%	?	i	-8.8%	?
O=C1CCC=C1C(O)c1ccc2c(c1)OCO2 (stereo not given)	-7.3%	·	·	·	·	-0.9%
O=C(CSc1nnc(Cc2cccs2)n1Cc1ccco1)Nc1cccc(Cl)c1	?	-33.3%	-6.2%	i	-9.9%	11.2µM*
CCOC(=O)N1CCN(C(=O)CSCC(=O)Nc2nc(-c3ccc(-c4ccccc4)cc3)cs2)CC1	?	-26.0%	-25.4%	?	?	6.31µM*
CCC[C@@H]1C[C@@]1(CCC)C(NP(=O)(c1ccccc1)c1ccccc1)c1ccc(Cl)cc1 (stereo not given in full)	-2.2%	·	·	·	·	-6.6%
Cc1cccc(NC(=S)N/N=C/c2cccn2Cc2ccc(F)cc2)c1	0.199µM*	-36.5%	3.3%	i	10.2%	2.24µM*
N#CC(C(=O)C1CCCCC1)c1nc2ccccc2[nH]1 (stereo not given)	3.55µM*	-29.9%	-7.6%	i	18.1%	7.94µM*
COc1ccc(S(=O)(=O)NCC(c2ccco2)S(=O)(=O)c2ccc(C)cc2)cc1C (stereo not given)	·	-5.0%	10µM*	·	·	·
SMILES	RORg inh	HepG2 viability	TGFb inhibitor	ATXN viability	ATXN2 expr inh	VP16 counter
COc1cc(/C=N\NC(=O)CNC(=O)C2COc3ccccc3O2)ccc1O (stereo not given)	3.1%	0.8%	8.3%	i	3.1%	3.4%
Cc1cccc(OCC(=O)Nc2cc(-c3nc4cc(Cl)ccc4o3)ccc2C)c1	·	-9.8%	?	·	·	·
COc1ccc(C(=O)/C(=C/O)N=Nc2ccc(F)cc2)cc1	?	-38.1%	?	22.4µM*	?	?
Cc1cccc2nc(CSc3nc4cc([N+](=O)[O-])ccc4s3)cn12	20µM*	-3.7%	7.9%	i	0.5%	?
Cc1ccc(C)c(N2CC(=O)N(c3cc(C)ccc3C)CC2=O)c1	-30.8%	-7.5%	3.2%	i	-18.3%	2.4%
O=C(NC(=S)NCc1ccccc1)c1cccc([N+](=O)[O-])c1	6.31µM*	3.1%	-10.4%	i	·	5.62µM*
COc1ccc(N2CCN(S(=O)(=O)c3c(C)nc4sc(C)cn4c3=O)CC2)cc1	·	4.7%	17.7%	·	·	·
Cc1ccc(NC(=S)NNc2ncc(C(F)(F)F)cc2Cl)cc1	12.6µM*	-40.5%	?	i	16.8µM*	11.2µM*
CCCCCCCCCCOCC(O)CN (stereo not given)	-14.5%	·	·	39.8µM*	39.8µM*	8.4%
O=C(NCCc1ccccc1)c1ccc(Cn2c(SCc3ccccc3F)nc3cccnc32)cc1	·	-26.2%	-39.1%	·	·	·
Cn1cc(C(c2ccccc2)c2ccc(Cl)s2)c2ccccc21 (stereo not given)	·	-21.2%	?	i	6.6%	·
CN(c1cccc(Cl)c1)S(=O)(=O)c1cccc(C(=O)Nc2nc3ccccc3[nH]2)c1	2.82µM*	0.7%	-5.0%	?	?	3.55µM*
COc1cccc(/C=N/NC(=O)CNC(=O)/C=C\c2ccccc2)c1O	2.51µM*	-17.2%	?	i	·	3.16µM*
CCCC(=O)Nc1ccccc1NC(=O)c1ccc(OCC)cc1	14.6%	-18.3%	-42.9%	i	·	-1.7%
COc1ccc2c(c1)C=C/C2=C/c1ccc(N(C)C)cc1	·	-16.3%	8.7%	·	·	·
O=C(CSc1nc2ccccc2n1Cc1ccccc1)N1CCN(c2ccc(F)cc2)CC1	·	1.7%	-3.9%	i	10.3%	·
Cc1[nH]ccc(=O)c1Cc1c(Cl)cccc1Cl	11.2%	-0.4%	0.0%	i	-13.4%	1.7%
COc1ccc(N2C(=O)C(Cl)=C(Oc3cccc(OC)c3)C2=O)cc1	11.2µM*	-32.6%	-3.9%	i	-14.7%[11.3 µM]	?
COc1ccc(/C=N/NC(=O)CCn2cnc3ccccc32)cc1	12.6µM*	-5.1%	-7.0%	i	10.5%	?

Screening data deposited in PubChem by National Center for Advancing Translational Sciences (NCATS).
